# Measured values as given in paper PMC7862700, “An all-to-all approach to the identification of sequence-specific readers for epigenetic DNA modifications on cytosine”.
# Columns and labels:
# Assay in all cases: DAPPL (digital affinity profiling via proximity ligation, sequencing); 10 mM Tris-HCl pH 7.5, 50 mM NaCl, 1 mM DTT, 4% glycerol, room temperature, 30 min; GST-TFs on glutathione beads, 16-mer random dsDNA library, 0.1% formaldehyde crosslink after washing; high values mean tight binding
# FEV = target: T1, FEV (Homo sapiens, UniProt Q99581 1-238); details: protein: recombinant; tags: N-terminal GST; dsDNA, one strand shown
# T1 sequence: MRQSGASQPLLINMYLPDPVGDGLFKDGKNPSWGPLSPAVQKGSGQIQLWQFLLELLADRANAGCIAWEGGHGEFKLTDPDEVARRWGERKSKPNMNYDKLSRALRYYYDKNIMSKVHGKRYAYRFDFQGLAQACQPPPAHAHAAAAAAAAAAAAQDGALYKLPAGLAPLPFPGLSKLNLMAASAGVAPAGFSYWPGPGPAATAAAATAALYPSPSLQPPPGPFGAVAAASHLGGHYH
# How it was run: (§1)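 Each value of binding signal is a hexamer's read frequency for a factor divided by the same hexamer's frequency in the tag-only sample. Barcoded, bead-captured GST fusions of human transcription factors made in yeast were pooled with that sample and incubated with 200 nmole of a random double-stranded 16-mer DNA library in Tris/NaCl/DTT/glycerol buffer at room temperature for 30 min. Washing, 0.1% formaldehyde crosslinking, proximity ligation, PCR and Illumina NextSeq500 sequencing followed.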
# ETV5 = ETV5 (Homo sapiens, UniProt P41161 1-510); details: protein: recombinant; tags: N-terminal GST; dsDNA, one strand shown
# Chain of ETV5 (P41161 whole entry): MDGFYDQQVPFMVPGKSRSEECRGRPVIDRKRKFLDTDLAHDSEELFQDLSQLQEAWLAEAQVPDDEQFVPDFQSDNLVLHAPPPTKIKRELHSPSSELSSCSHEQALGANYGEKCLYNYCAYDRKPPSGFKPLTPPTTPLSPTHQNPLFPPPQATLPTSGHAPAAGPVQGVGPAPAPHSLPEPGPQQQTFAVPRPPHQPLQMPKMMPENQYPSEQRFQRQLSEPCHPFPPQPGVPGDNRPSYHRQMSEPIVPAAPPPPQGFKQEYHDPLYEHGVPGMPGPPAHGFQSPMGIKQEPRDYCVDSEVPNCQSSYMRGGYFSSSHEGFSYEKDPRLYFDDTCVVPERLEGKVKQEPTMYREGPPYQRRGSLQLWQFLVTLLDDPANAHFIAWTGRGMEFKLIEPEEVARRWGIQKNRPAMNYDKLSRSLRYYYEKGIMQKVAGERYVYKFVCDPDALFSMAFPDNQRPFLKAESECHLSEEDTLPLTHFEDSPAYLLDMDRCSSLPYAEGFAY
# How it was run: as §1
# HSF1 = HSF1 (Homo sapiens, UniProt Q00613 1-529); details: protein: recombinant; tags: N-terminal GST; chain copies: 3; dsDNA, one strand shown
# Chain of HSF1 (Q00613 whole entry): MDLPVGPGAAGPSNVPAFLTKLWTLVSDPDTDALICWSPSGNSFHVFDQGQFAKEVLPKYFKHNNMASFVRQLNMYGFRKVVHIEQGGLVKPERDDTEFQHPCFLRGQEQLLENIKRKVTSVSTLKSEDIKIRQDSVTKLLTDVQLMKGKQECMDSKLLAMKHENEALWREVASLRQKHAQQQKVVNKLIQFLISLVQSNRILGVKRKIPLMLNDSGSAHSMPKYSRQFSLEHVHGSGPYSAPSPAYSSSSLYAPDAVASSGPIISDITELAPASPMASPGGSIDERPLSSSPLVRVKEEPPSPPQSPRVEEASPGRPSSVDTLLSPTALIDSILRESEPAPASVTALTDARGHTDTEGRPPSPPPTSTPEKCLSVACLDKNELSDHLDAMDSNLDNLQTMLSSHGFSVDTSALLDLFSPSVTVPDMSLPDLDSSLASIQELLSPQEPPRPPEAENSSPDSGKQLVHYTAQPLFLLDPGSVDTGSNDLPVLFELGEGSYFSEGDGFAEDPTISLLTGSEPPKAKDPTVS
# How it was run: as §1
# SPIC = target: T2, SPIC (Homo sapiens, UniProt Q8N5J4 1-248); details: protein: recombinant; tags: N-terminal GST; dsDNA, one strand shown
# T2 sequence: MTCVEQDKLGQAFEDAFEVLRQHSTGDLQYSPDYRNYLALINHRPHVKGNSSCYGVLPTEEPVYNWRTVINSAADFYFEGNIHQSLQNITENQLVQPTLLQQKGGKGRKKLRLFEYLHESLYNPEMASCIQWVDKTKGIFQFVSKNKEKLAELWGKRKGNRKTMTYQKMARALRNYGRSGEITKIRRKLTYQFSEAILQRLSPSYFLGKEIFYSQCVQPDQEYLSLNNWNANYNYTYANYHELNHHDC
# How it was run: as §1
# ELF4 = ELF4 (Homo sapiens, UniProt Q99607 1-663); details: protein: recombinant; tags: N-terminal GST; dsDNA, one strand shown
# Chain of ELF4 (Q99607 whole entry): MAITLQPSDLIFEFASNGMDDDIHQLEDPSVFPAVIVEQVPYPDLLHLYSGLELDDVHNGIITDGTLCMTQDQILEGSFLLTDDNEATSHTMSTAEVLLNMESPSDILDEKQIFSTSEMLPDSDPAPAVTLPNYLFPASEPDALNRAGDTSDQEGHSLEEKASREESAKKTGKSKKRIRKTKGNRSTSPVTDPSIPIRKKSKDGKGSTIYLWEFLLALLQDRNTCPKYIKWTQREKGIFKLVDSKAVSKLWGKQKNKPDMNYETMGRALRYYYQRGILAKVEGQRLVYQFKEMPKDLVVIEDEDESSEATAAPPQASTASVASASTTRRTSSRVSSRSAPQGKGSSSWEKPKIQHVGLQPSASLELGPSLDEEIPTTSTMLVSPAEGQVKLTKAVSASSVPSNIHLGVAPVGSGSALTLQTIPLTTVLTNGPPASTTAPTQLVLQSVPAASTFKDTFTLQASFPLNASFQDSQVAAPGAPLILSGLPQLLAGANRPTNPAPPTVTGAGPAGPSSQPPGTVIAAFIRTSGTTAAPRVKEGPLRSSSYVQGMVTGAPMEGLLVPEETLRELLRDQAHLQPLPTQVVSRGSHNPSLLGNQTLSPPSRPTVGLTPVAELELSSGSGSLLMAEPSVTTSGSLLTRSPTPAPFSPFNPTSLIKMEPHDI
# How it was run: as §1
# ELK4 = target: T3, ELK4 (Homo sapiens, UniProt P28324-2 1-405); details: protein: recombinant; tags: N-terminal GST; dsDNA, one strand shown
# T3 sequence: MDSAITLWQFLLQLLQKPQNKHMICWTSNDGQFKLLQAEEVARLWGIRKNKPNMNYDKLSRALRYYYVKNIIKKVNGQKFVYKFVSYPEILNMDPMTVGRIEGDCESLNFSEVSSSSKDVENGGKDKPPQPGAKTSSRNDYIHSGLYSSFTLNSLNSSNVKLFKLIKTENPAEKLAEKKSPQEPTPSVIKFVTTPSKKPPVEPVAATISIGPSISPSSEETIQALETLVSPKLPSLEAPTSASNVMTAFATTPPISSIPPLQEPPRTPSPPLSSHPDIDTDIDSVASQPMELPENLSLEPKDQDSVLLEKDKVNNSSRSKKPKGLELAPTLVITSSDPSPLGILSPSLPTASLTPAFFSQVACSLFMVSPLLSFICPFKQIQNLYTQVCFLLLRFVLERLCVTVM
# How it was run: as §1
# ETV2 = target: T4, ETV2 (Homo sapiens, UniProt O00321 1-342); details: protein: recombinant; tags: N-terminal GST; dsDNA, one strand shown
# T4 sequence: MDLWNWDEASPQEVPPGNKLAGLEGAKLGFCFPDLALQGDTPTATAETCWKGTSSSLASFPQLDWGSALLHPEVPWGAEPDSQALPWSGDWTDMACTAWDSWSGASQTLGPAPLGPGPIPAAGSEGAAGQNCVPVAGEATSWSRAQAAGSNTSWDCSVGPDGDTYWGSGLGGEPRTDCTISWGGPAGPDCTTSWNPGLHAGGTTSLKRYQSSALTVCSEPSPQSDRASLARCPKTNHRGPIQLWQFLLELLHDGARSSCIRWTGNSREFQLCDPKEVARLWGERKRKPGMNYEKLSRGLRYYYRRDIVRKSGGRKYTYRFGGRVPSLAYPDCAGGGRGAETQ
# How it was run: as §1
# ELF3 = target: T5, ELF3 (Homo sapiens, UniProt P78545 1-371); details: protein: recombinant; tags: N-terminal GST; dsDNA, one strand shown
# T5 sequence: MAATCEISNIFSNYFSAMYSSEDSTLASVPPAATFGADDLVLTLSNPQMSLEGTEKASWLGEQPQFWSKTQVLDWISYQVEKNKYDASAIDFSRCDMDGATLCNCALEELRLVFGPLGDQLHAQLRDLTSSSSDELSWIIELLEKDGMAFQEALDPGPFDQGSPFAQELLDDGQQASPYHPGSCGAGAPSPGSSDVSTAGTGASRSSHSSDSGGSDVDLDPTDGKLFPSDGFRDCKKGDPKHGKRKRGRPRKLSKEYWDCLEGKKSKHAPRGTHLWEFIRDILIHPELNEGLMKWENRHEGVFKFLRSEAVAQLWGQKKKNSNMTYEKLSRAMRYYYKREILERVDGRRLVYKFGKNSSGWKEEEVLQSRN
# How it was run: as §1
# CRX = CRX (Homo sapiens, UniProt O43186 1-299); details: protein: recombinant; tags: N-terminal GST; dsDNA, one strand shown
# Chain of CRX (O43186 whole entry): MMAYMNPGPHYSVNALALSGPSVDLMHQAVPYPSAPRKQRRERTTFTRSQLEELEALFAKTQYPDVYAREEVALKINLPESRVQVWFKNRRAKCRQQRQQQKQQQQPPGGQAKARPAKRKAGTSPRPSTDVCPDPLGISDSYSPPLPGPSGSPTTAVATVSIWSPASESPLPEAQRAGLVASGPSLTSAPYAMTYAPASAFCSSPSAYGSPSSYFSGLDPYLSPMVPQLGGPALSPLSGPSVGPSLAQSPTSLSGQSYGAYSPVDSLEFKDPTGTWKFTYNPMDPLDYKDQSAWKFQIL
# How it was run: as §1
# ETV1 = ETV1 (Homo sapiens, UniProt P50549 1-477); details: protein: recombinant; tags: N-terminal GST; dsDNA, one strand shown
# Chain of ETV1 (P50549 whole entry): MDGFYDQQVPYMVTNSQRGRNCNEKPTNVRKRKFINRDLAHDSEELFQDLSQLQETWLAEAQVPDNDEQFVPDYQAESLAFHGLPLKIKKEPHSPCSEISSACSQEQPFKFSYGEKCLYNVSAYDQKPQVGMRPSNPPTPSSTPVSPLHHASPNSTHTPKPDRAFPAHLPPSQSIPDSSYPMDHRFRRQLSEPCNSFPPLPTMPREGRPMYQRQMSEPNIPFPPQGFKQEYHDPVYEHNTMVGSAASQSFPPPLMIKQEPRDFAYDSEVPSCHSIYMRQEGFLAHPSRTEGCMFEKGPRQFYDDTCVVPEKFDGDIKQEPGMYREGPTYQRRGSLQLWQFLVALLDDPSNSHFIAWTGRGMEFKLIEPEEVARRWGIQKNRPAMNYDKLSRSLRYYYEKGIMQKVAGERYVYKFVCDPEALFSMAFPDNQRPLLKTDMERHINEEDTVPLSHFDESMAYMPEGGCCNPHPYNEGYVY
# How it was run: as §1
# ERF = target: T6, ERF (Homo sapiens, UniProt P50548 1-548); details: protein: recombinant; tags: N-terminal GST; dsDNA, one strand shown
# T6 sequence: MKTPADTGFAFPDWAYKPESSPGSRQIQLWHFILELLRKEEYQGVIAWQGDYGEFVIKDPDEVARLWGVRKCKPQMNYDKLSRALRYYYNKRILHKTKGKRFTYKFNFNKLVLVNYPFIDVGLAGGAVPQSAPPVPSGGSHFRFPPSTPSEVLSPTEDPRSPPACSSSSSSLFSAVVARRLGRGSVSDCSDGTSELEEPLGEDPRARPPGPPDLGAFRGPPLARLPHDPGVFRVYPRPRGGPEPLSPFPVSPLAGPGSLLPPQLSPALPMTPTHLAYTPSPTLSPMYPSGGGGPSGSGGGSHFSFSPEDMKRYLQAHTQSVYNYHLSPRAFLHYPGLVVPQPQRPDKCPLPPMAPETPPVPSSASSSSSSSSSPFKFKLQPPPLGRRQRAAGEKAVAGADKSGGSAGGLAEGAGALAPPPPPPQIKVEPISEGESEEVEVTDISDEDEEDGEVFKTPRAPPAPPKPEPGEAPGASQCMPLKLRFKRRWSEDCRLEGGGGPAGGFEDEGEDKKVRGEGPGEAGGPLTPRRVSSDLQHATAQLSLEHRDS
# How it was run: as §1
# ETV3L = target: T7, ETV3L (Homo sapiens, UniProt Q6ZN32 1-361); details: protein: recombinant; tags: N-terminal GST; dsDNA, one strand shown
# T7 sequence: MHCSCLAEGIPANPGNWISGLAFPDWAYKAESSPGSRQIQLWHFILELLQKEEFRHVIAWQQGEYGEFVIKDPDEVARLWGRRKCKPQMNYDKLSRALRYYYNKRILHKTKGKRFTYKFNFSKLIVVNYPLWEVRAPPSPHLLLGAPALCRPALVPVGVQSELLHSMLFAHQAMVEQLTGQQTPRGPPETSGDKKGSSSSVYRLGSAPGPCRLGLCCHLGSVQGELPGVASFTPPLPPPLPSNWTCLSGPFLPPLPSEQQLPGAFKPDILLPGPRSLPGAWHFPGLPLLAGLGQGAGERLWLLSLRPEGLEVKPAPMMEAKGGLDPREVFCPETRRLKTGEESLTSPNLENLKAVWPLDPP
# How it was run: as §1
# ETS2 = target: T8, ETS2 (Homo sapiens, UniProt P15036 1-469); details: protein: recombinant; tags: N-terminal GST; dsDNA, one strand shown
# T8 sequence: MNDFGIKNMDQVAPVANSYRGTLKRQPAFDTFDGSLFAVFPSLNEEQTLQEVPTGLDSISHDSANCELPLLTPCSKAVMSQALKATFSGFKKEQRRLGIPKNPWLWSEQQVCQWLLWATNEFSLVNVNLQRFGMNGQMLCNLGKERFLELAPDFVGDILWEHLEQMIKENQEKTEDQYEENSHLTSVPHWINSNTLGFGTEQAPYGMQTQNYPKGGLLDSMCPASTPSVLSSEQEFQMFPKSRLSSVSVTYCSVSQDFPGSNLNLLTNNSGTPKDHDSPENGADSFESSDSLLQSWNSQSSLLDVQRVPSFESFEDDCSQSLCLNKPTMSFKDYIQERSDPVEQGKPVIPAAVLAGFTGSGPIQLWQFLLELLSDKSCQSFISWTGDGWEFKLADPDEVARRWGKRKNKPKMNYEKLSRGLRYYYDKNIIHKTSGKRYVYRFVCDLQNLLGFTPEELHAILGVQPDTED
# How it was run: as §1
# SPDEF = target: T9, SPDEF (Homo sapiens, UniProt O95238 1-335); details: protein: recombinant; tags: N-terminal GST; dsDNA, one strand shown
# T9 sequence: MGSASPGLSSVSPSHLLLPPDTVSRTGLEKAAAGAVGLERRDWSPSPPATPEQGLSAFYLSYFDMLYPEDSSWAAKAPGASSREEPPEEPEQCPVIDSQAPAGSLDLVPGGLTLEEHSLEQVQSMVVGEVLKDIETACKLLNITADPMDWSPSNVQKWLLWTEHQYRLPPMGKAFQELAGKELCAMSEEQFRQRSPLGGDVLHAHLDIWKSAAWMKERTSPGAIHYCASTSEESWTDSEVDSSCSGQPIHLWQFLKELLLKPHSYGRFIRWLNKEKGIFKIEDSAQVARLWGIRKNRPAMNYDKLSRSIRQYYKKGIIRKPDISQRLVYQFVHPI
# How it was run: as §1
# ETV7 = target: T10, ETV7 (Homo sapiens, UniProt Q9Y603 1-341); details: protein: recombinant; tags: N-terminal GST; dsDNA, one strand shown
# T10 sequence: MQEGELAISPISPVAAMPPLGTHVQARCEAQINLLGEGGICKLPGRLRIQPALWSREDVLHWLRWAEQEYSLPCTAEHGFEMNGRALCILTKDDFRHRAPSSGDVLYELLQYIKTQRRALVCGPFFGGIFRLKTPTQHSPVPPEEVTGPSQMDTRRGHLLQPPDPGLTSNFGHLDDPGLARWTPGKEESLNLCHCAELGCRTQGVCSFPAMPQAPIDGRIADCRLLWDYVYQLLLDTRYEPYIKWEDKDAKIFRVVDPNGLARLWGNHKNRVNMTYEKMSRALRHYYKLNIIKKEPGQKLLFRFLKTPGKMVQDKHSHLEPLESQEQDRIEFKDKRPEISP
# How it was run: as §1
# ELF5 = target: T11, ELF5 (Homo sapiens, UniProt Q9UKW6-2 1-255); details: protein: recombinant; tags: N-terminal GST; dsDNA, one strand shown
# T11 sequence: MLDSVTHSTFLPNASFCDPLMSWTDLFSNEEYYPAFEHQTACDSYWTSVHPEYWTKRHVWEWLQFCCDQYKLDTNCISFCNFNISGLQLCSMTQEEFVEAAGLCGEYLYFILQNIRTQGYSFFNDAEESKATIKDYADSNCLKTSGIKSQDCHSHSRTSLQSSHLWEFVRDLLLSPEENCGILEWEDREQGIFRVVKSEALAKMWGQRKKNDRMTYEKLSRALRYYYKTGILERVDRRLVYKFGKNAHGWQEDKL
# How it was run: as §1
# ETV3 = target: T12, ETV3 (Homo sapiens, UniProt P41162-2 1-143); details: protein: recombinant; tags: N-terminal GST; dsDNA, one strand shown
# T12 sequence: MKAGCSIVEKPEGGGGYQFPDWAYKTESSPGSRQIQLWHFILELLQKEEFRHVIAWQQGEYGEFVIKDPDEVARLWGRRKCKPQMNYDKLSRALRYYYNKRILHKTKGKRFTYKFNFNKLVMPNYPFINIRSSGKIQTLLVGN
# How it was run: as §1
# ETV6 = ETV6 (Homo sapiens, UniProt P41212 1-452); details: protein: recombinant; tags: N-terminal GST; dsDNA, one strand shown
# Chain of ETV6 (P41212 whole entry): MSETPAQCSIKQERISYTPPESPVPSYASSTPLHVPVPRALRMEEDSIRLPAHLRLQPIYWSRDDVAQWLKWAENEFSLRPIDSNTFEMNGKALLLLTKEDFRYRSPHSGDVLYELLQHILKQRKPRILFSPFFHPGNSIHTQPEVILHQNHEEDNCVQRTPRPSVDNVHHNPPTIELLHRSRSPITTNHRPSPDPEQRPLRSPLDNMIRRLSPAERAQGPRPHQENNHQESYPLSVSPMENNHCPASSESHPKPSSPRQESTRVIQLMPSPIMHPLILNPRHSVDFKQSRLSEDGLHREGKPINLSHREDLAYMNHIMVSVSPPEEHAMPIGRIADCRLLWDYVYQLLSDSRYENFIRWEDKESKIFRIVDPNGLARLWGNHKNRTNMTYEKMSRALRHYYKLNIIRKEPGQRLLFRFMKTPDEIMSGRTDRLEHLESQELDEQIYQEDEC
# How it was run: as §1
sequence,measurement,setting,value
ATTGCT,binding signal,FEV,"1.22 fold enrichment (6-mer frequency, TF over GST control)"
same,binding signal,ETV5,"1.16 fold enrichment (6-mer frequency, TF over GST control)"
same,binding signal,HSF1,"1.14 fold enrichment (6-mer frequency, TF over GST control)"
same,binding signal,SPIC,"1.32 fold enrichment (6-mer frequency, TF over GST control)"
same,binding signal,ELF4,"1.19 fold enrichment (6-mer frequency, TF over GST control)"
same,binding signal,ELK4,"1.16 fold enrichment (6-mer frequency, TF over GST control)"
same,binding signal,ETV2,"1.22 fold enrichment (6-mer frequency, TF over GST control)"
same,binding signal,ELF3,"1.28 fold enrichment (6-mer frequency, TF over GST control)"
same,binding signal,CRX,"1.17 fold enrichment (6-mer frequency, TF over GST control)"
same,binding signal,ETV1,"1.27 fold enrichment (6-mer frequency, TF over GST control)"
same,binding signal,ERF,"1.15 fold enrichment (6-mer frequency, TF over GST control)"
same,binding signal,ETV3L,"1.25 fold enrichment (6-mer frequency, TF over GST control)"
same,binding signal,ETS2,"1.23 fold enrichment (6-mer frequency, TF over GST control)"
same,binding signal,SPDEF,"1.17 fold enrichment (6-mer frequency, TF over GST control)"
same,binding signal,ETV7,"1.43 fold enrichment (6-mer frequency, TF over GST control)"
same,binding signal,ELF5,"1.18 fold enrichment (6-mer frequency, TF over GST control)"
same,binding signal,ETV3,"1.11 fold enrichment (6-mer frequency, TF over GST control)"
same,binding signal,ETV6,"1.15 fold enrichment (6-mer frequency, TF over GST control)"
